This is a sample that favours compounds with a hit; in the whole collection about 8% have one here.
HT1080-NT tox – kills 2HG-producing HT-1080-NT fibrosarcoma cells | HT-1080-NT fibrosarcoma viability, CellTiter-Glo ATP luminescence, 48 h | Potency, µM (titrated, usually from 46.1 µM), for inactives: at the highest dose activity, negative = less viability, most hits filed as cytotoxic | 1.6% of 360,000 active;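 note: NT is the 2HG producing partner of a matched IDH1 knockdown line; 0% = DMSO-treated cells and -100% = media-only wells without cells; nearly all actives have a fitted effect of over 55% in size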
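Compounds were tested in concentration-response format on HT-1080-NT cells for 48 hours at 37 degrees C. Cell viability came from CellTiter-Glo luminescence; curves were classified by r2, response magnitude and activity.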
MCF10A rerep – DNA re-replication induction in MCF 10a cells | 2.9% of 350,000 active | AID 624296 | Potency, µM (highest dose often 46.1 µM), without a hit: at the top dose activity, positive = re-replication, hits mostly activators | MCF 10A DNA re-replication, Hoechst nuclear intensity, 48 h; note: % of control where 0% means no effect; nearly all actives have a fitted effect of over 50% in size
KB-3-1 cytotox – KB-3-1 parental cell cytotoxicity. KB-3-1 viability, CellTiter-Glo ATP luminescence, 72 h. Potency, µM (highest dose often 46.1 µM), hits mostly cytotoxic. 1.4% of 400,000 active; note: % is set by controls: 0 for no effect and ±100 for the full control effect; nearly all actives have a fitted effect of over 60% in size
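Parental KB-3-1 viability, qHTS format: 72 h compound exposure, 37 °C; CellTiter-Glo; media-only wells and DMSO plates as controls; concentration-effect fits on corrected data.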
HT1080 IDH1KD tx – kills HT-1080 cells with IDH1 knockdown. AID 686971. HT-1080 IDH1 knockdown viability, ATP luminescence, 48 h. 2% of 360,000 active. Potency, µM (doses to about 46.1 µM), without a hit: top-dose activity, negative = toxicity, actives largely listed as cytotoxic;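 note: 0% = DMSO wells and -100% = cell-free medium wells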
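CellTiter-Glo luminescence after 48 h compound exposure at 37 degrees C of IDH1-knockdown HT-1080 cells in 5% FBS RPMI. %Activity scaled between DMSO wells and cell-free media wells, with curves fitted and assigned curve classes.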
SW480 rereplic – inducers of DNA re-replication in SW480 colon cancer cells | SW480 DNA re-replication, Hoechst DNA content imaging, 48 h | Potency, µM (series often up to 46.1 µM), for inactives: top-dose re-replication activation, actives largely listed as activators | 1.8% of 340,000 active; note: % of control where 0% means no effect; nearly all actives have a fitted effect of over 55% in size
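Image-based DNA-content assay: after two days of treatment, nuclei were labelled with the DNA dye Hoechst and imaged, and hits were compounds raising the count of nuclei showing high fluorescence intensity.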
KB-V1 cytotox – KB-V1 MDR subline cytotoxicity; Potency, µM (doses to about 46.1 µM), actives largely listed as cytotoxic; 3.4% of 400,000 active; KB-V1 MDR cells viability, CellTiter-Glo, 72 h; note: % is set by controls: 0 for no effect and ±100 for the full control effect; nearly all actives have a fitted effect of over 60% in size
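KB-V1 cells (P-gp-expressing MDR subline of KB-3-1) in phenol-red-free DMEM with 10% FBS were exposed to library compounds over a concentration series for 72 h at 37 degrees C. Viability read by CellTiter-Glo luminescence; concentration-effect curves fitted after normalization.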
An asterisk follows results filed as active; i = inactive; ? = inconclusive; . = no result given; [ ] = remark or other dose. Calls come from the whole dose curve; as a rule, active = well fitted curve in the direction sought with a large enough effect; inconclusive = small, poorly fitted or top-dose-only effect, or another doubt; inactive = no such curve, though single readings can be large; an effect the other way counts as inactive or inconclusive. Potency is the fitted concentration of half-maximal effect.

SMILES	HT1080-NT tox	MCF10A rerep	KB-3-1 cytotox	HT1080 IDH1KD tx	SW480 rereplic	KB-V1 cytotox
CC(=O)ON(C(C)=O)c1ccc(/C=C2/C=Cc3ccccc32)cc1	.	.	i	.	.	i
CCOC(=O)Nc1ccc2c(c1)N(C(=O)N1CCN(C)CC1)c1ccccc1S2	-18.4%	-177.4%[0.0737 µM]	i	-2.0%	-1.8%	i
CC(C)(C)OC(=O)N1CCC(c2c(C(=O)NCC3CCN(C4CCCC4)C3)cnn2-c2cccc(Cl)c2)CC1 (centres undefined)	?	?	i	18.4µM*	?	i
COc1ccc(-n2cc(CN(C)C(C)c3ccncn3)c(-c3cccc(F)c3)n2)cc1 (centres undefined)	-16.8%	13µM*	i	-21.3%	7.4%	?
C1=Cc2ccccc2/C1=C\c1cc2c3c(c1)CCCN3CCC2	.	.	i	.	.	i
C[C@@]12C(C[C@H](O)[C@@]34C[C@@H](CCC13)[C@@H](CO)C4=O)[C@](C)(C(=O)O)CC[C@@H]2O (some centres undefined)	29.1µM*	.	i	?	.	i
Clc1ccc(OCc2nnc3n2N=C(c2ccc4c(c2)OCCO4)CS3)c(Cl)c1	10µM*	6.5%	?	8.91µM*	?	?
Cc1ccccc1C(=O)Nc1cccc(OCc2cc(=O)n3c4c(sc3n2)CCCC4)c1	.	.	i	.	.	i
CCN(CC)C(=O)CSc1nc2ccccc2c(=O)n1CC1CCCCC1	?	?	?	?	-0.3%[9.22 µM]	i
CCCCNC(=O)c1ccc(C)c(NC(=O)C2=C(C)OCCS2)c1	-8.3%	8.4%	i	-13.1%	-2.4%	i
Cc1ccnc(NC(=O)c2cccc(S(=O)(=O)NCc3ccccc3)c2)c1	-0.7%	10.0%	i	2.9%	-0.7%	i
COc1cc(C#N)ccc1OCC(=O)Nc1cccc(S(=O)(=O)N2CCCC2)c1	-10.1%	5.9%	i	-0.1%	-5.0%	16.4µM*
C[C@@H](CN=[N+]=[N-])CN1CC[C@H](NC(=O)OCc2ccccc2)CCC1=O	10.0%	2.5%	i	5.2%	-33.9%	i
CCN(CC)c1ccc(/C=N/Nc2nc3ccccc3[nH]2)c(O)c1	8.2µM*	18.4µM*	?	6.51µM*	2.06µM*	i
CCCN1CNc2c(c(=O)[nH]c(=S)n2CCC(C)C)C1	-0.2%	.	.	9.3%	.	.
COc1ccc(NC(=O)Cn2c(=O)n(CCc3ccccc3)c(=O)c3sc4ccccc4c32)cc1	.	.	i	.	.	i
CC(O)C1CCC2C3CCC4CC(O)CCC4(C)C3CCC12C (centres undefined)	.	-0.2%	.	.	-7.9%	.
CCN(CC)c1ccc(-c2nc(-c3ccccc3C)no2)cc1[N+](=O)[O-]	.	.	i	.	.	i
O=C(NC1CCCCC1)c1ccc(CSc2nc3cccnc3n2Cc2ccc(F)cc2)cc1	.	.	i	.	.	i
O=C(c1cccc(Cl)c1)n1nc(-c2cccnc2)nc1NCc1ccccc1	.	.	i	.	.	i
O=C(CCSc1ccc(Cl)cc1)N1CCN(S(=O)(=O)c2ccccc2)CC1	-8.4%	?	i	-10.7%	5.3%	20.6µM*
COc1ccc(Cn2c(N)c(C#N)c3nc4ccccc4nc32)cc1OC	-8.2%	?	i	-21.3%	10.3µM*	i
CCOC(=O)c1cnc2ccc(OCC)cc2c1NCc1cccnc1	?	23.1µM*	?	?	-0.2%	?
FC(F)(F)c1ccc(/C=N/N2CCN(Cc3cccc4ccccc34)CC2)cc1	7.8%	7.3%	i	4.1%	-4.2%	i
COc1ccc(C(=O)C(C)Oc2cccc(NC(=O)c3cccc([N+](=O)[O-])c3)c2)cc1 (centres undefined)	4.3%	-40.5%	i	8.3%	0.5%	2.31µM*
SMILES	HT1080-NT tox	MCF10A rerep	KB-3-1 cytotox	HT1080 IDH1KD tx	SW480 rereplic	KB-V1 cytotox
COc1cc(OC)c(OC)cc1/C=C1/Cc2ccccc2C1=O	8.0%	-0.9%	i	-1.4%	8.7%	i
Cc1c(NS(=O)(=O)c2ccc(N(C)C3CCCCC3)c([N+](=O)[O-])c2)c(=O)n(-c2ccccc2)n1C	-4.4%	-11.6%	?	-0.5%	?	14.6µM*
Cn1nc(CC(=O)Nc2ccc3c(c2)CCC3)c2ccccc2c1=O	-13.4%	1.9%	i	2.91µM*	-5.9%	i
Cn1c2ccccc2c2nnc(SCCOc3ccccc3)nc21	.	.	?	.	.	i
CSc1nsc(/C=C/Nc2ccc(O)cc2C)c1C#N	-12.6%	?	i	-20.8%	23.1µM*	i
CCOC(=O)c1c(C)[nH]c(C)c1S(=O)(=O)N1CCC(C(=O)Nc2ccccc2CC)CC1	.	.	i	.	.	?
CN(C)c1cccc(-c2ncnc(N3CCC(C(N)=O)CC3)n2)c1	.	.	i	.	.	i
COc1cc(/C=N/NC(=O)c2ccc(NC(=O)C3CCCCC3)cc2)ccc1O	?	10.0%	i	11.6µM*	-2.3%	i
CCOC(=O)C1(C)C=C(Nc2ccc(C(=O)O)cc2)C(=O)N1c1ccc(C(=O)O)cc1 (centres undefined)	.	.	i	.	.	i
Cc1cc(C)n(-c2nc3ccccc3c(=O)n2OCC(=O)OCc2ccccc2)n1	?	7.8%	23.1µM*	?	?	i
CCN(Cc1nc2cc(Cl)ccc2c(=O)[nH]1)C(=O)c1nn(C)c(=O)c2ccccc12	-11.6%	-2.4%	i	-4.5%	-3.0%	18.4µM*
CCCSc1nc(=S)n(Cc2ccccc2)c(C)c1C(C)=O	-8.2%	2.4%	i	-9.1%	2.5%	i
Cc1ccc2oc(C(=O)N(Cc3ccc(N(C)C)cc3)C3CCS(=O)(=O)C3)c(C)c2c1 (centres undefined)	-7.8%	-1.4%	.	-3.5%	-1.5%	.
CCC(=O)NC(c1ccc(C)cc1)c1ccc2cccnc2c1O (centres undefined)	-29.7%	?	?	?	0.82µM*	?
S=C(Nc1ccc(Oc2ccccc2)cc1)NC1CCCCCC1	?	14.6µM*	?	?	2.4%	?
CC(=O)Nc1ccc(OCc2ccc(S(=O)(=O)Cc3ccccc3)cc2)cc1	6.8%	-4.4%	i	1.2%	1.2%	?
CCCOc1ccc(C(=O)CCC(=O)NNC(=O)c2ccncc2)cc1	4.0%	-1.8%	?	-1.4%	1.6%	5.8µM*
Cc1cccc(OCC(=O)NC(C)C(=O)N/N=C/c2c(OCc3ccccc3)ccc3ccccc23)c1 (centres undefined)	?	-0.2%	?	?	?	16.4µM*
CCN1CCN(CCCNC(=O)c2cc3c(s2)-c2ccccc2OC3)CC1	?	?	i	?	?	?

Screening data deposited in PubChem BioAssay by National Center for Advancing Translational Sciences (NCATS).
